# Compound activity from PubChem.
# AMA1 RON2 block = qHTS for Inhibitors of AMA1-RON; Towards Development of Antimalarial Drug Lead: Primary Screen. AlphaScreen AMA1-biotinylated RON2 peptide binding. Potency, µM (highest dose often 58.2 µM), for the others: at the top dose activity change, negative = inhibition, hits mostly inhibitors. 360,000 compounds, 0.2% hits. AID 720542, 2013;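 also: potency is read from the fitted curve at half-maximal effect; 0% = vehicle wells and -100% = peptide control; nearly all actives have a fitted effect of over 45% in size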
#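 AMA1 (3D7) with his tag at 25 nM final met compounds first, then biotinylated RON2 peptide at 25 nM; detection used donor plus acceptor beads, 10 µg/mL apiece, read by AlphaScreen after 30 min at room temperature.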
# Pf growth 96h = Primary qHTS for delayed death inhibitors of the malarial parasite plastid, 96 hour incubation | 320,000 compounds, 6.9% hits | Potency, µM (doses to about 28.7 µM), without a hit: at the top dose activity change, negative = inhibition, actives largely listed as inhibitors | P. falciparum luciferase reporter growth, 96 h; also: potency is read from the fitted curve at half-maximal effect; % is scaled to controls: 0 for no effect and ±100 for the full control effect
#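 Readout is luminescence from an integrated firefly luciferase in P. falciparum. Red cells, 2% hematocrit and 0.05% parasitemia final, were cultured with compound through two parasite generations (96 hours) at 37 C, 5% CO2.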
# Cycloheximide cs = Cycloheximide Counterscreen for Small Molecule Inhibitors of Shiga Toxin. 300,000 compounds, 12% hits. max response, %. AID 2314, 2010. cell reporter, cycloheximide protein synthesis inhibition counterscreen; in the data active = max response mostly above about 13%, no sharp cut-off; inactive = mostly below about 14%; also: read at 38.3 µM for the half of the compounds with a filed dose; 0% is about no effect
# Shiga toxin inh = A qHTS for Small Molecule Inhibitors of Shiga Toxin. Vero cells, Shiga toxin protein synthesis inhibition reporter. inhibition, % at 38.7 µM. 290,000 compounds, 9.2% hits. AID 2315, 2010; in the data active = inhibition mostly above about 28%, no sharp cut-off; inactive = mostly below about 43%; also: 0% is about no effect
# HCV inhibitor = qHTS Assay for Inhibitors of Hepatitis C Virus (HCV) | Huh7.5.1 HCVcc-Cre infection, luciferase reporter, 44 h | Potency, µM (highest dose often 41.8 µM), inactives show at the highest dose activity change, negative = inhibition, hits mostly inhibitors | 340,000 compounds, 3.4% hits | AID 651820, 2012; also: potency is read from the fitted curve at half-maximal effect; % is scaled to controls: 0 for no effect and ±100 for the full control effect
#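 Cells (1,000/well) were plated 4 h before compound, then infected with HCVcc-Cre virus (~0.5 moi). After 44 h further culture, infection was read as luciferase luminescence following a 15 min substrate incubation at room temperature.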
# Pf growth 48h = Primary qHTS for delayed death inhibitors of the malarial parasite plastid, 48 hour incubation; P. falciparum luciferase growth in erythrocytes, 48 h; AID 504832, 2011; Potency, µM (titrated, usually from 28.7 µM), without a hit: top-dose activity change, negative = inhibition, most hits filed as inhibitors; 310,000 compounds, 5.9% hits; also: potency is read from the fitted curve at half-maximal effect; % is scaled to controls: 0 for no effect and ±100 for the full control effect
#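 Luciferase-expressing P. falciparum in infected erythrocytes (2% hematocrit, 0.1% parasitemia final) in RPMI 1640/0.5% Albumax were exposed to compound for 48 hours at 37 C, 5% CO2; growth read as luminescence.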
# An asterisk follows results filed as active; ? = inconclusive; nt = no result shown. The list is not random: actives were taken first. Their share in the collection is about 21%. Unless noted, calls follow the shape of the dose curve; as a rule, active = well fitted curve in the direction sought with a large enough effect; inconclusive = small, poorly fitted or top-dose-only effect, or another doubt; inactive = no such curve, though single readings can be large; an effect the other way counts as inactive or inconclusive.
SMILES,AMA1 RON2 block,Pf growth 96h,Cycloheximide cs,Shiga toxin inh,HCV inhibitor,Pf growth 48h
O=C(CNC(=O)c1ccccc1Cl)N/N=C/c1ccc2c(c1)OCO2,-5.0%,38.5%,14.0,15.1,-10.9%,29.1%
CCC(C)Sc1cc(-c2nc3ccccn3c2NC2CCCCC2)ccc1OC (centres undefined),-9.9%,?,nt,nt,?,4.15µM*
COc1ccc(CCC(=O)Nc2ccc(OC)c(S(=O)(=O)N3CCCCC3)c2)cc1,1.5%,?,nt,nt,?,?
Cc1ccc(S(=O)(=O)N2CCCC2)cc1C(=O)NCCN1CCOCC1,7.3%,20.0%,29.2*,28.1*,24.9%,?
Cc1ccc2oc(C(=O)N3CCN(CC(=O)NC(C)C)CC3)c(C)c2c1,13.2%,?,5.5,nt,-2.1%,14.0%
Cc1nc(C)c(C(=O)OCC(=O)NCc2ccccc2Cl)s1,0.0%,nt,nt,nt,-2.5%,nt
CC(/C=C/c1ccco1)=N/NC(=O)c1ccc(C)nc1,82.8%,-0.3%,7.0,11.3,11.6%,-6.0%
Clc1cccc(Cl)c1Cn1nnc(N2CCCC2)n1,5.2%,11.8%,23.1*,85.9*,-7.3%,17.2%
Cc1nn(CC(=O)Nc2ccccc2C(F)(F)F)c(=O)c2cccn12,-1.6%,?,-2.4,9.3,3.7%,?
CC(C)CN(C(=O)C1=NN(c2ccccc2)C(=O)CC1)c1c(N)n(Cc2ccccc2)c(=O)[nH]c1=O,2.3%,42.5%,nt,nt,3.8%,49.4%
COc1ccc(NC(C)C(=O)Nc2cccc(S(=O)(=O)N3CCOCC3)c2)cc1OC (centres undefined),5.1%,nt,nt,nt,12.6µM*,nt
CC1(C)Cc2c(c(N3CCOCC3)nc3sc4c(NCCN)ncnc4c23)CO1,-4.2%,nt,nt,nt,7.08µM*,nt
COc1ccc(CNC(=O)Cn2cc(C)c(=O)[nH]c2=O)cc1,14.3%,nt,nt,nt,15.7%,nt
CCN(CC)c1ccc(/C=N/NC(=O)c2nnn(-c3nonc3N)c2-c2ccc(C)cc2)cc1,18.9%,5.86µM*,-11.1,-5.7,-5.0%,?
CCCCNC(=O)C1CCN(S(=O)(=O)c2ccc3c(c2)CC(C)N3C(=O)C2CC2)CC1 (centres undefined),16.8%,?,-2.2,-5.7,-10.5%,?
COc1ccc(NC(=O)/C(C#N)=C\c2ccc(Br)o2)cc1,5.7%,-1.6%,22.3*,24.7,6.4%,0.8%
COc1ccc(C2Nc3ccccc3C(=O)N2c2ccc(C)cc2)cc1Cn1cc([N+](=O)[O-])cn1 (centres undefined),-7.4%,-72.6%,38.3*,50.2*,-26.1%,?
Cc1ccc(NC(=S)Nc2ccc(Cl)c(Cl)c2)c(OC(F)F)c1,9.2%,4.15µM*,-1.2,-9.2,?,?
O=C(NC1CCCCC1)C(c1cccnc1)N(C(=O)CCl)c1ccc(F)cc1 (centres undefined),8.8%,-1.1%,7.5,4.6,1.12µM*,?
CCCNCCC(c1ccco1)c1ccccc1OC (centres undefined),-4.0%,23.0%,7.2,17.0,-16.2%,-35.0%
O=C(Nc1ccc(CN2CCOCC2)cc1)c1ccc(-c2cccc([N+](=O)[O-])c2)o1,-5.3%,2.62µM*,14.6,3.3,31.6µM*,?
N#Cc1ccc(C23CC4(C2)[C@H](CN(CC2CCCCC2)[C@@H]4c2ccccc2)C3c2ccccc2)cc1 (some centres undefined),-10.4%,11.7µM*,-3.4,-9.7,-4.6%,?
Cc1cnc(CNC(=O)C2(C)CCCN2CC(C)C)cn1 (centres undefined),104.9%,nt,nt,nt,nt,nt
CCC/C=C1/CCCOC(C(=O)NCC2CC2)(C(F)(F)F)C1 (centres undefined),nt,nt,-6.3,-12.2,nt,nt
CN1CCN(C(=O)c2ccc(OCCOc3ccccc3)cc2)CC1,-1.9%,-15.6%,-1.4,-6.7,8.6%,35.8%
SMILES,AMA1 RON2 block,Pf growth 96h,Cycloheximide cs,Shiga toxin inh,HCV inhibitor,Pf growth 48h
CCCOc1ccc(/C=N/Nc2ccc(C(=O)O)cc2)c(OCCC)c1,-13.1%,-9.5%,38.4*,120.9*,-22.6%,147.8%
CCOC(=O)c1ccc(S(=O)(=O)N2CCN(CC(O)COc3ccc(C#N)cc3)CC2)cc1 (centres undefined),-7.3%,-14.7%,-1.3,-1.0,?,-11.1%
O=C(/C=C/c1ccc([N+](=O)[O-])cc1)Nc1cccc(S(=O)(=O)NC2=NCCCCC2)c1,-2.8%,nt,nt,nt,25.1µM*,nt
CCN(CC)CCNc1ncnc2c1sc1nc(N3CCOCC3)c3c(c12)CC(C)(C)SC3,13.0%,5.22µM*,-2.8,-9.4,11.3%,?
O=C([C@H]1O[C@@H](n2ccc(=O)[nH]c2=O)[C@H](O)[C@@H]1O)N1CCN(c2ccc(Cl)cn2)CC1,9.6%,nt,nt,nt,nt,nt
CCOc1ccc2nc(NC(=O)c3ccco3)sc2c1,-1.7%,-25.2%,39.4*,37.8,-8.9%,198.9%
CCOc1cc(C(=O)Nc2cccnc2)cc(OCC)c1OCC,-0.8%,100.5%,0.3,22.5,1.4%,?
Cc1ccc(NC(=O)N2Cc3ccccc3CC2C(=O)NC(C)(C)C)cc1 (centres undefined),2.1%,?,-3.3,13.8,?,-23.1%
COc1cc(Cn2nnc3ccccc32)cc(Br)c1O,-13.1%,?,1.4,13.6,7.4%,?
CC(C)CNC(=O)c1cc(-c2ccc3c(c2)OCO3)on1,5.8%,33.8%,38.7*,73.7*,-4.4%,160.9%
O=[N+]([O-])c1cc(-c2ccc(C(=S)N3CCOCC3)o2)ccc1Cl,?,?,30.6*,54.7*,?,21.7%
CCOc1cc(CNCc2cccnc2)cc(Br)c1OCC(N)=O,-13.3%,?,1.3,-0.7,3.2%,1.0%
Clc1c(-c2ccccc2)nc2ccccn12,-1.2%,16.4%,20.6*,36.5,0.4%,126.6%
CC(C)c1cccc(-c2csc(C(C)(O)c3cccc(F)c3)n2)c1 (centres undefined),-0.1%,nt,nt,nt,nt,nt
COc1ccc(-c2nc3c4ccccc4ccn3c2C=O)cc1,2.0%,-1.5%,0.8,-11.5,8.5%,16.3%
CCOc1ccc(NC(=O)CN2C(=O)CSC2=O)cc1,-1.3%,?,15.4*,79.2*,-2.2%,11.9%
